Many of the other results were omitted from the sample, so hits are more common in it than they were.
Lassa entry inh – Lassa virus entry inhibition | Lassa virus pseudotype entry inhibition, cell reporter | Potency, µM (titrated, usually from 37.9 µM), for inactives: at the highest dose activity change, negative = inhibition, most hits filed as inhibitors | 300,000 tested, 1.2% active | AID 540256; calls by dose curve; tested in HEK293 cells; note: potency is the fitted concentration of half-maximal effect; % is set by controls: 0 for no effect and ±100 for the full control effect; nearly all actives have a fitted effect of over 50% in size
CHX counter – counter-screen hit for Shiga toxin inhibitors, cycloheximide. cell reporter, cycloheximide protein synthesis inhibition counterscreen. max response, %. 300,000 tested, 12% active; in the data active = max response mostly above about 13%, no sharp cut-off; inactive = mostly below about 14%; note: read at 38.3 µM for the half of the compounds with a filed dose; 0% is about no effect
Shiga toxin inh – Shiga toxin inhibition; inhibition, % at 38.7 µM; AID 2315; 290,000 tested, 9.2% active; Vero cells, Shiga toxin protein synthesis inhibition reporter; in the data active = inhibition mostly above about 28%, no sharp cut-off; inactive = mostly below about 43%; note: 0% is about no effect
AMA1 RON2 block – disrupts binding of P. falciparum AMA1 to RON2; Potency, µM (top dose mostly 58.2 µM), without a hit: top-dose activity change, negative = inhibition, actives largely listed as inhibitors; 360,000 tested, 0.2% active; AID 720542; AlphaScreen AMA1-biotinylated RON2 peptide binding; active = well fitted inhibition curve with a large enough effect; inconclusive = small, poorly fitted or top-dose-only effect; inactive = no such curve, though single readings can be large or run the other way;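 note: potency is the fitted concentration of half-maximal effect; 0% = vehicle wells and -100% = peptide control; nearly all actives have a fitted effect of over 45% in size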
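AMA1 (3D7) with his tag at 25 nM final met compounds first, then biotinylated RON2 peptide at 25 nM; detection used donor plus acceptor beads, 10 µg/mL apiece, read by AlphaScreen after 30 min at room temperature.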
MARV entry inh – inhibitors of Marburg virus binding or cell entry; Marburg virus pseudotyped entry inhibition, cell reporter; Potency, µM (series often up to 37.8 µM), for the others: top-dose activity change, negative = inhibition, usual class: inhibitors; 300,000 tested, 1.8% active; AID 540276; calls by dose curve; tested in HEK293 cells; note: potency is the fitted concentration of half-maximal effect; % is set by controls: 0 for no effect and ±100 for the full control effect
An asterisk follows results filed as active; ? = inconclusive; . = no result shown; [ ] = another dose, or the depositor's remark.

SMILES | Lassa entry inh | CHX counter | Shiga toxin inh | AMA1 RON2 block | MARV entry inh
CC1CCC(NC(=O)CC(C)(C)Cc2nc3ccccc3c(=O)[nH]2)CC1 (centres undefined) | -26% | 16* | 51 | -4% | ?
Cc1ccc(S(=O)(=O)c2c(C)nn(C(C)(C)C)c2OC(=O)c2ccco2)cc1 | 11µM* | 9 | 14 | -6% | ?
Cc1nn(C(=O)CNC(=O)c2ccccc2)c(C)c1C | -18% | 38* | 47 | 7% | -2%
Cc1nn(-c2nc3ccccc3s2)c(N)c1Sc1ccc(F)cc1 | -1% | 20* | 48* | -11% | ?
CN(CCc1ccccc1)C(=O)CCc1nnc(Cc2ccc3c(c2)OCO3)o1 | 12% | 13* | 32 | -1% | 15%
CCC[C@@H]1CC2=CC(=O)CC[C@]2(C)[C@H]2CC[C@@]3(C)[C@@H](CC[C@@]34CCC(=O)O4)[C@H]12 | . | -9 | -6 | . | .
CC1=NN(c2cccc(C(=O)O)c2)C(=O)/C1=C\C=C\c1ccco1 | -4% | 86* | 126* | 0% | ?
Cn1nc(C(=O)OCC(=O)c2ccc[nH]2)c2ccccc2c1=O | -13% | -1 | -11 | -23% | 6%[46.1 µM]
COc1ccc(CC(C#N)(CO)c2nc3ccccc3[nH]2)cc1 (centres undefined) | -5% | 8 | 13 | -5%[11.6 µM] | ?
CCOc1ccccc1CNC(=O)c1cc(-c2ccc(Cl)s2)nc2ccccc12 | -3%[46.1 µM] | . | . | . | 5%[46.1 µM]
Fc1ccc(NC(=S)N2CCOCC2)c(F)c1 | . | 18 | -10 | -6% | .
COc1cc(NC(=S)N2CCc3ccccc3C2)cc(OC)c1 | 14%[46.1 µM] | 9 | 39 | -23% | ?
O=c1oc(-c2ccc(Br)o2)nc2ccccc12 | -5% | 2 | -4 | 12% | 10%
O=C(Oc1ccc(/C=N/Nc2ccccc2)cc1)c1ccccc1 | -9% | 22* | 75* | -5% | 34%
COc1cccc(/C=N/NC(=S)NC2CC3CC2C2C=CCC32)c1O (centres undefined) | 9% | 35* | 87* | 35% | ?
CCc1ccc(C(=O)CN2CCSC2=N)cc1 | ? | 83* | 71* | -21% | ?
CN(C)CCCN1c2ccccc2CCc2ccc(Cl)cc21 | ? | -4 | -16 | -13% | 11µM*
O=C(CSc1cn(CCNC(=O)c2ccc3ccccc3c2)c2ccccc12)NCc1ccco1 | . | 15* | 22 | 14% | .
CC(=O)Nc1ccc2nc3ccccc3nc2c1 | . | 52* | 91* | -1% | .
CC(=O)Nc1ccccc1 | . | . | . | 0% | .
CCOc1ccc(Cn2c(CNS(=O)(=O)c3ccc([N+](=O)[O-])cc3)nc3cccnc32)cc1 | -11%[46.1 µM] | . | . | . | .
COc1ccc(NC(=O)c2ccc3ncsc3c2)c2ccccc12 | -8% | 4 | 17 | 4% | 31%
CC1CCc2nc(NC(=O)CN3CCN(c4ccccc4)CC3)sc2C1 (centres undefined) | -18% | -2 | -12 | -9% | 13%
O=C(CSc1n[nH]c(Cc2ccccc2)n1)Nc1ccccc1Br | . | 5 | 3 | 52% | ?
Cc1ccc(C)n1-c1ccc(C(=O)Nc2ccccc2)cc1 | -19% | 34* | 98* | -9% | -20%
SMILES | Lassa entry inh | CHX counter | Shiga toxin inh | AMA1 RON2 block | MARV entry inh
Cc1ccc(C)c(OCCCC(=O)O)c1 | -11% | -2 | -6 | 4% | ?
COc1cccc(-c2cc3nc(C)c(C)c(N4CCN(C(=O)c5ccoc5)CC4)n3n2)c1 | . | . | . | 0% | .
COc1ccc(C2=Nn3c(nnc3-c3ccccc3O)SC2)c(OC)c1 | . | 10 | 33 | . | .
Fc1ccc(-c2cn3cc(C(F)(F)F)cc(Cl)c3n2)cc1 | ? | 28* | 103* | 11% | ?
CCOc1ccc(Br)cc1S(=O)(=O)Nc1ccc(C(=O)OCC(=O)N(C)c2ccccc2)cc1 | 10% | -1 | -10 | 24% | -12%
CCCCN(C)C(=S)Nc1ccc(Oc2ccccc2)cc1 | 15% | 22* | 12 | 26% | ?
Cc1ccc(C(=O)N/N=C\c2sccc2C)cn1 | . | 34* | 73* | 26% | .
Cc1ccc(CC(=O)Nc2ncc([N+](=O)[O-])s2)cc1 | . | 30* | 61 | -3% | .
CCOc1ccc(-c2nc(C#N)c(NCC3CCCO3)o2)cc1 (centres undefined) | -19% | 13 | 28 | 7% | -13%
